Read-out in experiment [1]: Interleukin-8 (IL8), CXCL8 (gene 3576)
The experiment in a line: BSK_3C_IL8: BioMAP Diversity Plus: 3C Assay for Interleukin-8 (IL8) Biomarker Activity (AID 2283020). As to conditions: primary human endothelial cells (HUVEC); actives raise or lower the signal. A digest of the protocol:
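HUVEC, 3C stimulation; 24 h compound exposure; IL-8 read by ELISA; gain or loss of signal fitted relative to DMSO control.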

Read-out in experiment [2]: Monokine induced gamma interferon (MIG), CXCL9 (gene 4283)
Kind of experiment: BSK_3C_MIG: BioMAP Diversity Plus: 3C Assay for Monokine induced gamma interferon (MIG) Biomarker Activity (AID 2283021). To be noted: primary human endothelial cells (HUVEC); actives raise or lower the signal. An outline of the steps: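 HUVEC, 3C system; 24 h chemical exposure; MIG by ELISA; bidirectional fit vs DMSO baseline.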

The target in experiment [3] is human Vitamin D Receptor (VDR), VDR (gene 7421) (UniProt P11473). Kind of experiment: ATG_VDR_TRANS: Attagene TRANS-FACTORIAL HepG2 Assay for human Vitamin D Receptor (VDR) (AID 2283022; active = hit-call score of the fitted dose curve at least 0.9, where 1 is the maximum). A digest of the protocol: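 Transactivation by an exogenous VDR-Gal4 chimera in transiently transfected HepG2 cells was measured as reporter transcript level 24 hours after chemical treatment. RT-PCR products were analysed by capillary electrophoresis and fitted in the positive direction relative to DMSO.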

The nature of experiment [4]: BSK_3C_SRB: Viability Assessment in the BioMAP Diversity Plus: 3C Assay (AID 2283023).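 Also: fitted both ways against DMSO so a hit may be signal rise or drop.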 To be noted: primary human endothelial cells (HUVEC). An outline of the steps: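 Cytotoxicity readout in parallel HUVEC 3C cultures: after 24 h compound exposure, cells fixed with 10% TCA, stained with 0.1% SRB and read at 560 nm. Gain or loss relative to DMSO fitted.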
Read-out in experiment [5]: Matrix Metallopeptidase 1 (MMP1), MMP1 (gene 4312)
The experiment in a line: BSK_BE3C_MMP1: BioMAP Diversity Plus: BE3C Assay for Matrix Metallopeptidase 1 (MMP1) Biomarker Activity (AID 2283024). As to conditions: primary human bronchial epithelial cells; actives raise or lower the signal. An outline of the steps:
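ELISA read-out of MMP1 in human lung bronchial epithelial primary cultures, 24 h post-dose; bidirectional curve fit vs DMSO baseline, gain or loss of signal scored.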

Read-out in experiment [6]: Pselectin, SELP (gene 6403)
Kind of experiment: BSK_4H_Pselectin: BioMAP Diversity Plus: 4H Assay for Pselectin Biomarker Activity (AID 2283026). As to conditions: primary human endothelial cells (HUVEC); actives raise or lower the signal. A digest of the protocol: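 HUVEC, 24 h chemical exposure; P-selectin read by ELISA. Bidirectional curve fit vs DMSO baseline; gain or loss of signal scored.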

The nature of experiment [7]: BSK_4H_SRB: Viability Assessment in the BioMAP Diversity Plus: 4H Assay (AID 2283027).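 Also: cells exposed to compound for 24 h before staining.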 To be noted: primary human endothelial cells (HUVEC). An outline of the steps: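 Cytotoxicity readout: sulforhodamine B (0.1%) staining of total protein after 10% TCA fixation, measured at 560 nm in human umbilical vein endothelium at 24 h. DMSO set the baseline; fitting was bidirectional.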

Experiment [8] is described as follows: BSK_BE3C_SRB: Viability Assessment in the BioMAP Diversity Plus: BE3C Assay (AID 2283028).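 Also: measured 24 h after chemical dosing.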 As to conditions: primary human bronchial epithelial cells. An outline of the steps: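 Cytotoxicity read-out: SRB (0.1%) staining of TCA-fixed (10%) human lung bronchial epithelial cells, absorbance 560 nm, 24 h post-dosing. Curves fitted both directions relative to DMSO.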

Read-out in experiment [9]: Thrombomodulin, THBD (gene 7056)
The experiment in a line: BSK_3C_Thrombomodulin: BioMAP Diversity Plus: 3C Assay for Thrombomodulin Biomarker Activity (AID 2283029). As to conditions: primary human endothelial cells (HUVEC); actives raise or lower the signal. An outline of the steps:
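HUVEC, 3C conditions; compound 24 h; thrombomodulin by ELISA; bidirectional curve fit vs DMSO baseline; parallel SRB total-protein staining for cytotoxicity.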

Read-out in experiment [10]: Urokinase-type plasminogen activator receptor (uPAR), PLAUR (gene 5329)
The experiment in a line: BSK_4H_uPAR: BioMAP Diversity Plus: 4H Assay for Urokinase-type plasminogen activator receptor (uPAR) Biomarker Activity (AID 2283030). As to conditions: primary human endothelial cells (HUVEC); actives raise or lower the signal. A digest of the protocol:
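uPAR level read by ELISA on HUVEC cultures (BioMAP 4H) 24 h post-dosing, analyzed for gain or loss relative to DMSO. Parallel SRB staining assessed overt cytotoxicity.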

Read-out in experiment [11]: Vascular endothelial growth factor receptor 2 (Homo sapiens) (UniProt P35968)
Kind of experiment: BSK_4H_VEGFRII: BioMAP Diversity Plus: 4H Assay for Vascular endothelial growth factor receptor 2 (VEGFR2) Biomarker Activity (AID 2283031). To be noted: primary human endothelial cells (HUVEC); actives raise or lower the signal. An outline of the steps:
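Measured by ELISA after 24 h of compound treatment: VEGFR2 on primary human umbilical vein endothelial cells, fitted in both directions relative to DMSO. Parallel cultures received SRB staining (560 nm) for overt cytotoxicity.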

Read-out in experiment [12]: Human Leukocyte Antigen - DR isotype (HLADR), HLA-DRA (gene 3122)
The experiment in a line: BSK_BE3C_HLADR: BioMAP Diversity Plus: BE3C Assay for Human Leukocyte Antigen - DR isotype (HLADR) Biomarker Activity (AID 2283032). To be noted: primary human bronchial epithelial cells; actives raise or lower the signal. A digest of the protocol: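 Primary human bronchial epithelial cells (BE3C); 24 h chemical exposure; HLA-DR by ELISA; bidirectional curve fit vs DMSO baseline.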

Read-out in experiment [13]: Vascular cell adhesion molecule 1 (VCAM1), VCAM1 (gene 7412)
The experiment in a line: BSK_4H_VCAM1: BioMAP Diversity Plus: 4H Assay for Vascular cell adhesion molecule 1 (VCAM1) Biomarker Activity (AID 2283033).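 Also: cell-surface VCAM-1 protein measured by ELISA.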 As to conditions: primary human endothelial cells (HUVEC); actives raise or lower the signal. An outline of the steps:
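HUVEC, 24 h post-dose; VCAM-1 by ELISA. Bidirectional curve fit vs DMSO baseline. Parallel SRB total-protein stain (0.1% SRB after 10% TCA fixation, 560 nm) for cytotoxicity.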

Read-out in experiment [14]: Interferon-gamma inducible Protein 10 (IP10), CXCL10 (gene 3627)
Kind of experiment: BSK_BE3C_IP10: BioMAP Diversity Plus: BE3C Assay for Interferon-gamma inducible Protein 10 (IP10) Biomarker Activity (AID 2283034). As to conditions: primary human bronchial epithelial cells; actives raise or lower the signal. A digest of the protocol:
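ELISA readout of IP-10 in BE3C system: primary human bronchial epithelial cells, 24 h post-dosing; bidirectional curve fit vs DMSO baseline.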

Read-out in experiment [15]: Monokine induced gamma interferon (MIG), CXCL9 (gene 4283)
The experiment in a line: BSK_BE3C_MIG: BioMAP Diversity Plus: BE3C Assay for Monokine induced gamma interferon (MIG) Biomarker Activity (AID 2283035).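 Also: MIG protein measured by ELISA in BE3C cultures after 24 h of dosing.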 To be noted: primary human bronchial epithelial cells; actives raise or lower the signal. A digest of the protocol:
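hu bronchial epithelial 1° cells, 24 h cpd; MIG by ELISA; bidirectional fit, DMSO = baseline.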

Read-out in experiment [16]: Plasminogen activator inhibitor-1 (PAI1), SERPINE1 (gene 5054)
The experiment in a line: BSK_BE3C_PAI1: BioMAP Diversity Plus: BE3C Assay for Plasminogen activator inhibitor-1 (PAI1) Biomarker Activity (AID 2283037). As to conditions: primary human bronchial epithelial cells; actives raise or lower the signal. An outline of the steps: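 ELISA read-out of PAI-1 from human bronchial epithelial primary cells, 24 h post-dosing; bidirectional curve fit vs DMSO baseline, gain or loss of signal scored.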

Read-out in experiment [17]: urokinase plasminogen activator (uPA), PLAU (gene 5328)
The experiment in a line: BSK_BE3C_uPA: BioMAP Diversity Plus: BE3C Assay for urokinase plasminogen activator (uPA) Biomarker Activity (AID 2283038).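 Also: uPA protein level quantified by ELISA in cell cultures; uPA read one day after compound addition.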 As to conditions: primary human bronchial epithelial cells; actives raise or lower the signal. An outline of the steps:
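ELISA for uPA on human primary bronchial epithelial cultures 24 h post-treatment, gain or loss against DMSO. Parallel SRB staining (0.1% after 10% TCA fixation, 560 nm) assessed overt cytotoxicity.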

Read-out in experiment [18]: Urokinase-type plasminogen activator receptor (uPAR), PLAUR (gene 5329)
Kind of experiment: BSK_BE3C_uPAR: BioMAP Diversity Plus: BE3C Assay for Urokinase-type plasminogen activator receptor (uPAR) Biomarker Activity (AID 2283039).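 Also: uPAR protein level measured by ELISA on the cells; cells exposed to compound for one day before measurement.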 To be noted: primary human bronchial epithelial cells; actives raise or lower the signal. A digest of the protocol:
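ELISA readout of uPAR on human lung primary bronchial epithelial cells, 24 h post-dosing. Bidirectional curve fit relative to DMSO vehicle baseline; gain or loss of signal both scored.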

Experiment [19] is described as follows: BSK_3C_Vis: BioMAP Diversity Plus: 3C Assay for Morphology Visualization (AID 2283025).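 Also: fitted both ways so gain or loss versus DMSO counts.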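 As to AC50: light microscopy image of cell morphology used as background control.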 As to conditions: primary human endothelial cells (HUVEC). An outline of the steps:
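HUVEC, 3C system; light microscopy of morphology at 24 h post-dose. Bidirectional fit vs DMSO baseline. Secondary readout, background-control function.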

Read-out in experiment [20]: Transforming growth factor beta 1 (TGFb1), TGFB1 (gene 7040)
The experiment in a line: BSK_BE3C_TGFb1: BioMAP Diversity Plus: BE3C Assay for Transforming growth factor beta 1 (TGFb1) Biomarker Activity (AID 2283036;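 also: TGF-b1 protein level measured by ELISA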). To be noted: primary human bronchial epithelial cells; actives raise or lower the signal. An outline of the steps:
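Read-out: ELISA for TGF-b1 in primary human bronchial epithelial cultures, 24 h post-dose. Bidirectional curve fitting vs DMSO control; gain or loss of signal both scored.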

Consider 6 molecules from PubChem BioAssay (EPA / NIEHS).

Records with an inconclusive call do not appear. The source made the active and inactive calls. The calls were made as follows, unless noted: active = hit-call score of the fitted dose curve at least 0.9, where 1 is the maximum; inactive = score below 0.9.

Sequence of human Vitamin D Receptor (VDR), VDR (gene 7421) (P11473 whole entry, looked up, the tested form may be a part): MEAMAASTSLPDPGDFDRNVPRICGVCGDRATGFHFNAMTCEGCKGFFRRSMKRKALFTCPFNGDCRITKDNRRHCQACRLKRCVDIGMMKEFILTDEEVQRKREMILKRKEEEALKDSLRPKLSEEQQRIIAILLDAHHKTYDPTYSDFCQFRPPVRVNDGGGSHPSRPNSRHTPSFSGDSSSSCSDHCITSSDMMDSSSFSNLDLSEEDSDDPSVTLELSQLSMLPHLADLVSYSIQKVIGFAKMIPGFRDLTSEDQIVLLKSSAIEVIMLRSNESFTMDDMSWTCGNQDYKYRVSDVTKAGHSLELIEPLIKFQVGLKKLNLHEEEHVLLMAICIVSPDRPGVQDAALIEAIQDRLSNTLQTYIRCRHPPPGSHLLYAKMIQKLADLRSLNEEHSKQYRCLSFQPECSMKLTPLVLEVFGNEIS

Turning to `NC(O)(C(F)(F)F)C(F)(F)F`, the outcome in [1], in experiment [2], in [3], in experiment [4], in experiment [5] and in experiment [6] was inactive. Besides, the outcome in experiment [7], in experiment [8], in experiment [9], in [10], in experiment [11] and in experiment [12] was inactive. Besides, the outcome in experiment [13], in experiment [14], in [15], in experiment [16], in experiment [17] and in experiment [18] was inactive.
For `Cc1cnccn1`, the outcome in experiment [1], in [2], in experiment [4], in experiment [5], in experiment [19] and in [6] was inactive. For the same molecule, the outcome in experiment [7], in [8], in experiment [9], in [10], in [11] and in experiment [12] was inactive. Moreover, the outcome in [13], in [14], in [15], in experiment [20], in experiment [16] and in experiment [17] was inactive. For the same molecule, the outcome in [18] was inactive.
For `OCC(F)(F)C(F)(F)C(F)(F)C(F)(F)C(F)(F)C(F)(F)CO`, the outcome in [1], in [2], in experiment [3], in experiment [4], in experiment [5] and in experiment [6] was inactive. The result in experiment [7], in experiment [8], in experiment [9], in [10], in [11] and in [12] was inactive. In addition, the result in [13], in [14], in experiment [15], in experiment [16], in experiment [17] and in experiment [18] was inactive.
With `FC(F)(F)C(F)(F)C(F)(F)C(F)(F)C(F)(F)C(F)(F)C(F)(F)CCI`, the outcome in [1], in [2], in experiment [3], in experiment [4], in experiment [5] and in experiment [6] was inactive. Also, the result in [7], in [8], in experiment [9], in [10], in [11] and in experiment [12] was inactive. In addition, the outcome in experiment [13], in experiment [14], in experiment [15], in experiment [16], in experiment [17] and in experiment [18] was inactive.
On to `O=S(=O)(OCC(F)(F)F)C(F)(F)C(F)(F)C(F)(F)C(F)(F)F`, for which the result in experiment [1], in experiment [2], in experiment [3], in experiment [4], in experiment [5] and in [6] was inactive. The result in [7], in experiment [8], in experiment [9], in experiment [10], in [11] and in [12] was inactive. Besides, the result in experiment [13], in experiment [14], in [15], in experiment [16], in experiment [17] and in [18] was inactive.
A word on the AC50: it is the midpoint of the concentration-response curve, whichever way the signal moves. Turning to `CC(C)(C)c1cc(CCC(=O)NCCCCCCNC(=O)CCc2cc(C(C)(C)C)c(O)c(C(C)(C)C)c2)cc(C(C)(C)C)c1O`, the outcome in experiment [1], in experiment [2], in experiment [4], in [5], in experiment [6] and in experiment [7] was inactive. The result in experiment [8], in experiment [9], in experiment [10], in experiment [11], in experiment [12] and in experiment [13] was inactive. For the same molecule, the result in experiment [15], in [20], in [16], in [17] and in experiment [18] was inactive. Further, the AC50 was 3250 nM (active) in experiment [19] and 121 nM (active) in [14].
